High-throughput results: PubChem BioAssay, National Center for Advancing Translational Sciences (NCATS)
HP1b binding inh = inhibitors of HP1-beta chromodomain binding to methylated histone tails; AlphaScreen HP1-beta / biotin-H3K9me3 peptide binding; 390,000 tested, 0.56% active; P83916; Potency, µM (doses to about 114 µM), hits mostly inhibitors; AID 540317; note: nearly all actives have a fitted effect of over 70% in size
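AlphaScreen: HP1-beta (50 nM) preformed 30 min with biotin-H3(1-18)K9me3 peptide (50 nM) in PBS pH 7.4, 0.01% Tween-20. Compound added for 30 min at RT, then streptavidin donor/nickel chelate acceptor beads (10 ug/mL) for 30 min.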
G9a inh = inhibitors of human histone lysine methyltransferase G9a | Q96KQ7 | G9a H3K9 monomethylation, AlphaScreen, 2 h | Potency, µM (highest dose often 102 µM), hits mostly inhibitors | 350,000 tested, 8.8% active | AID 504332; note: nearly all actives have a fitted effect of over 75% in size
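Using a bead-based AlphaScreen, monomethylated H3K9 product from 2 h room-temperature reactions (G9a 20 nM, peptide 500 nM, SAM 20 uM) was detected with 0.5 ug/mL rabbit anti-H3K9me1 antibody.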
JMJD2A Tudor = blocks the human JMJD2A Tudor domain | AID 504339 | Potency, µM (doses to about 114 µM), usual class: inhibitors | 390,000 tested, 4.4% active | AlphaScreen JMJD2A-Tudor / H3K4me3 peptide binding | O75164; note: nearly all actives have a fitted effect of over 50% in size
L3MBTL1 block = L3MBTL1 (human) inhibition. Q9Y468. AlphaScreen L3MBTL1–H3K9me1 peptide binding. Potency, µM (highest dose often 57.1 µM), usual class: inhibitors. 230,000 tested, 0.66% active. AID 485360; note: nearly all actives have a fitted effect of over 60% in size
Target sequence (Q9Y468 whole entry, looked up): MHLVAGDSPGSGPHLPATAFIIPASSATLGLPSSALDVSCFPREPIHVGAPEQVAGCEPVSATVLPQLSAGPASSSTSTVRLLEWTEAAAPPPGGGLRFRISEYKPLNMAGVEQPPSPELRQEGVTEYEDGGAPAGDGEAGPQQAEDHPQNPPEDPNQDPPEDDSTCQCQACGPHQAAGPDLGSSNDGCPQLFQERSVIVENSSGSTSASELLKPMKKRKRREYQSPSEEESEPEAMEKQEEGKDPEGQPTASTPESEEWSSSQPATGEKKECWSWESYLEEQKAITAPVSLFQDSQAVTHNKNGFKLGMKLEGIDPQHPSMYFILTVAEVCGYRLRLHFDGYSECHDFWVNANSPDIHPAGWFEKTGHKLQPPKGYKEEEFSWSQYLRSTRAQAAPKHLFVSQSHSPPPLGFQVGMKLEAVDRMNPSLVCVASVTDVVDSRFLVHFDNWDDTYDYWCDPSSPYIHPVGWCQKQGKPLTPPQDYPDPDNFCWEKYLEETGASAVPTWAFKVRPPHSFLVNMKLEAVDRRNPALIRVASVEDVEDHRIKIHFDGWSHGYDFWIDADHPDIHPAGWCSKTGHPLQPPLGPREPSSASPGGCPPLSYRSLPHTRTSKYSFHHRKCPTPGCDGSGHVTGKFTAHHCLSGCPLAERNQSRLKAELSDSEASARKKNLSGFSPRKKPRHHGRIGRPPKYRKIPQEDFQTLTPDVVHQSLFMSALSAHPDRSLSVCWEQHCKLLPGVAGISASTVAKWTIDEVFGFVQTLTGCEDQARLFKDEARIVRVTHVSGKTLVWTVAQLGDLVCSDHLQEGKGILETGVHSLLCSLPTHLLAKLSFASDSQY
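AlphaScreen assay: L3MBTL1 (50 nM final) was preincubated 30 min at room temperature with biotinylated H3(1-15)K9me1 peptide (75 nM final), then 30 min with library compounds; streptavidin donor and nickel chelate acceptor beads (10 ug/mL final) added, 30 min dark.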
BAZ2B block = blocks human BAZ2B. Q9UIF8. AlphaScreen BAZ2B-H3K14Ac peptide displacement. Potency, µM (series often up to 114 µM), actives largely listed as inhibitors. 360,000 tested, 4.4% active; note: nearly all actives have a fitted effect of over 60% in size
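Complex of BAZ2B and biotin-H3K14Ac (50 nM apiece) forms over 30 min at RT, then faces library compounds up to 110 uM for another 30 min; AlphaScreen beads added, 20 min dark incubation, luminescence read.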
PI5P4Ka inh = blocks human PI5P4K alpha kinase activity; PI5P4Kalpha enzyme, ADP-Glo luminescence, 60 min; stronger effect = lower value; P48426; AID 652105; max response, %; 330,000 tested, 1.2% active; active = max response of -50% or lower; inconclusive = between -30% and -50%; inactive = -30% or higher; note: value at the top dose of about 77 µM
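Compounds were pin-transferred onto PI5P4Kalpha and substrate in HEPES pH 7.4 buffer with EGTA, CHAPS and 5% DMSO. ATP (5 microM final) started the reaction, which ran 60 minutes at room temperature before ADP-Glo detection.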
Hits are given with their value; - = inactive; ? = inconclusive; . = no result shown; [ ] = another dose, or the depositor's remark. Shown are actives, neighbours in structure and some others; about 11% of the full set was active somewhere. Unless noted, calls come from the whole dose curve; as a rule, active = well fitted inhibition curve with a large enough effect; inconclusive = small, poorly fitted or top-dose-only effect; inactive = no such curve, though single readings can be large or run the other way.

SMILES | HP1b binding inh | G9a inh | JMJD2A Tudor | L3MBTL1 block | BAZ2B block | PI5P4Ka inh
Cc1c(C)n(C)c2ccc(C(=O)Nc3cccc4ccccc34)cc12 | ? | 50µM | ? | - | ? | -
CCOC(=O)c1c(CSc2ccccc2)n(C)c2cc(Br)c(OCC(O)CNC(CO)(CO)CO)cc12 (stereo not given) | 56µM | 40µM | ? | - | ? | -
O=C(O)COc1ccc(/C=C/C(=O)c2ccc3ccccc3c2)cc1 | - | - | - | . | - | -
CSc1nsc2nc(=O)c(/C=C3\C(C)=Nc4ccccc43)c(N)n12 | - | 18µM | - | . | ? | -
CN(C)CCCN(C(=O)c1cc(Cl)sc1Cl)c1nc2cc3c(cc2s1)OCO3 | - | 50.1µM | ? | . | ? | -
Cc1ccc2nc(Cl)c3cc(C(=O)NC4CCC(C)CC4)sc3c2c1 (stereo not given) | - | - | - | . | - | .
CCC1CCc2nc3sc(C(=O)Nc4ccc(C)cc4)c(N)c3cc2C1 (stereo not given) | - | - | - | . | - | .
O=C(C1CCN(Cc2ccc(OCc3ccccc3)cc2)CC1)N1CCCC1 | ? | 14µM | 1.6µM | - | 79µM | .
CCOc1cccc(C(=O)NC(=S)Nc2ccc3c(c2)OCCO3)c1 | ? | 40µM | ? | . | ? | -
O=C(CNc1cc(S(=O)(=O)N2CCOCC2)ccc1NCC1CCCO1)Nc1ccc(F)c(F)c1 (stereo not given) | - | ? | - | . | ? | -
Cc1ccc(/C=C2\SC(=S)N(CCC(=O)NNC(=O)c3ccncc3)C2=O)cc1 | - | . | - | . | - | -
Cc1ccc(-c2ccc(=O)n(CCC(=O)NCCc3ccccc3)n2)cc1 | - | - | - | . | - | .
NC(=O)C[C@@H]1NC(=O)c2cc([N+](=O)[O-])cc(F)c2NCCCC[C@@H](C(N)=O)NC(=O)[C@H](CO)NC1=O | . | 50.1µM | . | - | ? | .
COc1ccc(CCNC(=O)C(=O)NCC(c2cccnc2)N2CCN(c3ccccc3)CC2)cc1 (stereo not given) | - | - | - | . | - | .
Cc1cc(/C=N/n2c(COc3ccccc3)nc3ccccc3c2=O)c(O)c([N+](=O)[O-])c1 | ? | - | 12.6µM | 5.62µM | 4.47µM | -50.7
CCC(C)NC(=O)c1ccc2nc(-c3cccs3)c(-c3cccs3)nc2c1 (stereo not given) | - | . | - | . | . | .
Clc1ccc(CNc2ccc(N3CCN(Cc4ccccc4)CC3)cc2)cc1 | 18µM | 10µM | 11µM | ? | 5.6µM | -
CCOC(=O)c1c(NC(=S)Nc2ccc(Cl)cc2)sc(C)c1C | - | ? | - | . | - | -
CC(=O)c1cccc(OCC(=O)c2cc(C)n(-c3cc(C)on3)c2C)c1 | - | 50µM | - | - | ? | -
CCCOc1ccc(CNC(=O)C2CCN(C(=O)c3sccc3-n3cccc3)CC2)cc1 | - | ? | - | . | - | .
COc1cccc(COCC(O)Cn2cnc3cc(C)c(C)cc32)c1 (stereo not given) | ? | 6.31µM | 3.55µM | . | ? | -
O=C(Nc1nc(-c2ccc(F)c(F)c2)cs1)C1=COCCO1 | - | -[12.7 µM] | - | - | - | -
CC(=O)Nc1ccc(N2CCCC(C)C2)c([N+](=O)[O-])c1 (stereo not given) | ? | ? | ? | - | 35µM | -
Cc1ccccc1N1C(S)=C(C#N)C(=O)NC12CCCCC2 | - | 35µM | - | - | - | -
O=[N+]([O-])c1cccc(COc2ccc(CN3CCCCC3)cc2)c1 | - | . | - | . | . | -
SMILES | HP1b binding inh | G9a inh | JMJD2A Tudor | L3MBTL1 block | BAZ2B block | PI5P4Ka inh
O=C(Oc1ccccc1C(=S)N1CCOCC1)c1ccccc1 | - | 44.7µM | - | . | - | -
CC(=O)NC1=CC(=O)c2nonc2C1=O | - | . | ? | . | . | .
CN1/C(=C\C=C2/SC(=S)NC2=O)C(C)(C)c2ccccc21 | ? | 7.9µM | ? | - | 7.9µM | -77
Cc1ccc(Cl)cc1NC(=O)Cn1c(=O)n(CCC(=O)N2CCc3ccccc3C2)c(=O)c2ccccc21 | - | - | - | . | - | .
COc1ccc(N2CSC3=C(C#N)C(c4cc(OC)c(OC)cc4OC)CC(=O)N3C2)c(OC)c1 (stereo not given) | 20µM | 3.5µM | 20µM | . | 45µM | ?
CC1=C(C)/C(=N\OS(=O)(=O)c2ccc(C)cc2)C=CC1=O | ? | 20µM | 56.2µM | ? | 25.1µM | -
O=C(COC(=O)c1ccccn1)c1ccc([N+](=O)[O-])cc1 | - | 11µM | 25µM | . | 11µM | ?
CN(CC(=O)Nc1cccc(F)c1)C(=O)CNS(=O)(=O)c1ccc(N(C)C)c([N+](=O)[O-])c1 | - | 50µM | ? | - | 71µM | -
